Compound activity (PubChem)
Only some compounds are listed: those with a hit (about 4.2% of all), similar ones and a draw of the others.
CHOP inhibitor: inhibitors of CHOP induction in ER stress response; CHO-K1 CHOP-promoter luciferase, tunicamycin-induced, 15-18 h; inhibition, % at 10 µM; 3.8% of 220,000 active;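 active = compounds that reduced the stress-induced luciferase reporter signal by more than about 70% of percent inhibition, limit read from the data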;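 also: 0% = tunicamycin plus vehicle and 100% = wells without tunicamycin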
S1P4 antagonist: blocks the human S1P4 receptor | S1P4-expressing cells, antagonist mode, reporter read-out | inhibition, % at 4.98 µM | 0.26% of 220,000 active | AID 1510; in the data active = inhibition above about 29%;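 also: 0% = wells stimulated with agonist and 100% = vehicle wells without agonist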
Target sequence (O95977 whole entry, looked up): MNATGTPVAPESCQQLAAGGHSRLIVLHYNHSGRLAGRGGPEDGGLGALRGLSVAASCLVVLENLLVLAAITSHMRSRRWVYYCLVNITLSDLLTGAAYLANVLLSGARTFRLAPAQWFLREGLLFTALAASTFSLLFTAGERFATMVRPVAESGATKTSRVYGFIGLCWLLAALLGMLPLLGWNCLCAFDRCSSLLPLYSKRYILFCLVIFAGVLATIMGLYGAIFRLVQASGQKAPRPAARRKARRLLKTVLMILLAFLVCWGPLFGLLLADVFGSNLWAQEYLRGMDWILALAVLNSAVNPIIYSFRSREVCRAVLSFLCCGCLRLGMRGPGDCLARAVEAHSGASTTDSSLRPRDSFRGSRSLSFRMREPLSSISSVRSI
S1P4 ag: agonists of human S1P4 receptor; activation, % at 4.98 µM; 0.35% of 220,000 active; S1P4-expressing cell line, agonist reporter assay; AID 1509; O95977; in the data active = activation above about 11%;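 also: 0% = DMSO vehicle and 100% = reference agonist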
Hsp70 activator: switches on Hsp70 transcription; activation, % at 10 µM; 0.04% of 200,000 active; AID 1203; HeLa Hsp70 promoter luciferase reporter, luminescence; scaled: vehicle 0, proteasome-inhibitor control 100%;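 active = activation above the mean across all tested compounds plus 3 SD, cutoff set per campaign, cut at about 5.5% in these data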;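 also: 100% = MG132 at 30 µM as the positive control and 0% = DMSO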
* marks the source's active call; other numbers are inactive results; . = no result given.

SMILES | CHOP inhibitor | S1P4 antagonist | S1P4 ag | Hsp70 activator
COCCN1C(=O)c2cc(C(=O)Nc3cccc(F)c3)ccc2C1Nc1cccc(F)c1 (stereo unspecified) | 90* | 1 | 3 | 0
O=C(Nc1ccon1)c1ccc(OC2CCCC2)cc1 | 78* | -5 | 0 | 0
O=C(NCc1cccs1)Nc1cccc(Cl)c1 | . | -5 | 1 | 0
COc1ccccc1C(=O)Oc1ccc2c(c1)O/C(=C\c1ccncc1)C2=O | 52 | 7 | 0 | 0
CCN(CC)c1ccc(/C=N/Nc2nn[nH]n2)cc1 | 14 | -22 | 0 | .
COC(=O)C1CCN(Cc2ccc(C)cc2)CC1 | 4 | -4 | 0 | 0
Cc1occc1C(=O)Nc1nnc(C(F)(F)F)s1 | 0 | -8 | 0 | 0
NC(=O)c1cccc(N=Cc2cc(Cl)cc(Cl)c2O)c1 | 43 | -13 | 2 | 0
CCOc1cnn(-c2cc(Oc3ccc(C)cc3)ncn2)c(=O)c1Cl | 45 | 11 | -1 | 0
CCCn1c(=S)[nH]c2cc(C(=O)NCC3CCCO3)ccc2c1=O (stereo unspecified) | 8 | -2 | 0 | 0
COc1cc2ccccc2cc1-c1nnc(COc2ccccc2)o1 | 82* | -10 | -3 | 0
COC(=O)C(N)Cc1ccc(O)cc1 (stereo unspecified) | -19 | 1 | -3 | 0
O=c1cc(N=Nc2ccc(Cl)cc2)[nH]c(=O)[nH]1 | 105* | 4 | -1 | .
CCOC(=O)C1=C(Cc2ccc(OC)cc2)C(=O)c2ccccc2C1=O | 95* | 14 | -2 | 0
CC(C)(C)c1ccc(/C=N/OCC(=O)NCc2ccc(F)cc2)cc1 | 75* | -20 | 1 | 0
CCOc1cc(/C=N/NC(=O)CNc2ccc(C)cc2)ccc1OC(=O)c1ccccc1 | 68 | -16 | 3 | 0
CCOc1cc(-c2nc(-c3ccccc3OC)no2)cc(OCC)c1OCC | 76* | -14 | 0 | 0
CCCCN(Cc1ccco1)C(=O)c1cc2c(=O)[nH]c3ccc(C)cc3c2s1 | 73* | -15 | -1 | 0
CCCCCC1CCC(c2n[nH]c(=S)n2C)CC1 (stereo unspecified) | 95* | -5 | 0 | 0
NC(=O)CC(NC(=O)c1ccc(Br)cc1)c1ccc(N2CCN(c3ccc(F)cc3)CC2)c([N+](=O)[O-])c1 (stereo unspecified) | 93* | . | . | .
Oc1ccc(Nc2ccnc3cc(Cl)ccc23)cc1 | 9 | 16 | 0 | .
COC(=O)CN1C(=S)N(c2ccc(Cl)cc2)C(=O)C1CC(=O)Nc1ccc(F)cc1 (stereo unspecified) | 29 | -8 | 0 | 0
Oc1ccc(N=Nc2nc(-c3ccccc3)c(-c3ccccc3)[nH]2)cc1 | 92* | -17 | 0 | 0
O=c1[nH]nc(Cc2ccc(-c3cccc(Cl)c3)o2)c2ccccc12 | 72* | -17 | -2 | 0
COCC(=O)Nc1nc2ccc(C)cc2s1 | 34 | -34 | 1 | 0
SMILES | CHOP inhibitor | S1P4 antagonist | S1P4 ag | Hsp70 activator
COc1cc(C(=O)N/N=C2\CCS(=O)(=O)c3ccc(F)cc32)cc(OC)c1OC | 73* | 1 | 0 | 0
COc1ccc(Cn2c(=O)[nH]c3cc(C(=O)N4CCN(Cc5ccccc5)CC4)ccc3c2=O)cc1 | 72* | 7 | 0 | 0
O=C(Nc1sc2c(c1C(=O)O)CCCCC2)c1ccco1 | 32 | -11 | 1 | 0
Cc1ccc(-c2nn(-c3ccccc3)cc2C2CC(c3ccccc3)=NN2C(=O)CCC(=O)O)cc1 (stereo unspecified) | 24 | -8 | 0 | .
O=C(CN1CCN(CC(=O)Nc2ccccc2Cl)CC1)Nc1ccc2c(c1)OCCO2 | 6 | -17 | 1 | 0
COc1ccc(C(C(=O)NC2CCCCC2)N(Cc2cccs2)C(=O)Cc2c[nH]c3ccccc23)cc1OC (stereo unspecified) | 43 | -10 | -1 | 0
NC(=O)C1CCN(C(=O)CNC(=O)c2ccccc2)CC1 | 9 | -7 | 1 | 0
O=C(CNCC1CCCCC1)Nc1ccc(OC(F)(F)F)cc1 | 91* | -17 | 0 | 0
CCCc1c(O)nc(SCC(=O)O)[nH]c1=O | 76* | 5 | -1 | 0
Cc1cc(NC(=O)Cn2nnc3sc4c(c3c2=O)CCC(C(C)(C)C)C4)no1 (stereo unspecified) | 81* | -14 | 1 | 0
O=S(=O)(c1ccc(S(=O)(=O)N2CCN(C/C=C/c3ccccc3)CC2)cc1)N1CCCC1 | 87* | -8 | 3 | 0
COc1ccc(-c2cnnn2-c2ccc(N)cc2)cc1OC | -15 | -15 | 0 | 0
OC(COC(c1ccc(Cl)cc1)c1ccc(Cl)cc1)CN1CCN(c2ccccn2)CC1 (stereo unspecified) | 91* | -13 | 1 | 0
Cn1c(SCC(=O)NC2CCCCCC2)nnc1-c1cccs1 | 5 | -3 | -2 | 0
Cc1cccc(OCC(=O)NC2CCCc3ccccc32)c1C (stereo unspecified) | 62 | 2 | -2 | 0
Cc1ccc(/C=N/NS(=O)(=O)c2ccccc2)o1 | 20 | 10 | 0 | 0
Cc1ccc(C)c(C(=O)COC(=O)c2cc(Cl)nc3ccccc23)c1 | 48 | -24 | 2 | 0
CCOc1ncccc1C(=O)N1CCCSC1=Nc1ccc(C(C)=O)cc1 | -1 | -9 | 1 | 0
CCOC(=O)CNC(=O)CN1CCCN(S(=O)(=O)c2ccc(Br)s2)CC1 | 6 | -10 | 1 | 0
COc1ccc(/C=C/c2noc(-c3ccccc3O)n2)cc1 | 11 | -18 | 2 | 0
COc1ccc(C)cc1NCC(=O)Nc1ccc(C(C)(C)C)cc1 | 70* | 2 | 1 | 0
CC1CCCCN1C(=O)Cn1c(=O)n(C2CCCCC2)c(=O)c2ccccc21 (stereo unspecified) | 82* | -9 | 1 | 0
Cc1cccc(N2CCN(C(=S)NCc3ccco3)CC2)c1C | 0 | -9 | 1 | 0
COc1ccc(S(=O)(=O)N(Cc2ccccc2)Cc2nc3ccccc3c(=O)[nH]2)cc1 | 72* | -8 | 0 | -1
Cc1cc(C(=O)COC(=O)c2ccc[nH]c2=O)c(C)n1-c1ccccc1 | 70* | -11 | 1 | 0
SMILES | CHOP inhibitor | S1P4 antagonist | S1P4 ag | Hsp70 activator
O=C(Cc1cccc2ccccc12)N1CCN(c2ncccn2)CC1 | 10 | -21 | 9 | 0
CCOCCCNC(=O)C(NC(=O)c1ccc(NC(C)=O)cc1)c1ccc(Cl)cc1 (stereo unspecified) | 47 | -4 | -1 | -1
Brc1ccc2c(c1)OCCOCCOc1cc(Br)ccc1OCCOCCOCCO2 | 83* | -7 | -2 | 0
O=C(COc1ccc(Cl)cc1)NCCc1ccccn1 | 8 | -6 | 0 | 0
Cc1cc(C)cc(OCC(=O)OC/C(O)=C(\C#N)c2nc3ccccc3[nH]2)c1 | 79* | -1 | 1 | 0
C(=N\Nc1ccc2ccccc2n1)/c1ccc2c(c1)OCCO2 | 75* | -13 | -1 | 0
COc1ccc(-c2cnnn2-c2ccc(NC(=O)c3ccc(S(=O)(=O)N4CCCCC4)cc3)cc2)cc1OC | 78* | -23 | 0 | 0
O=C(CNCC1CCCCC1)Nc1ccccc1N1CCCCC1 | 79* | -9 | 0 | 0
FC(F)(F)c1cc(-c2ccccc2)nc(NCc2cccnc2)n1 | 85* | -5 | -2 | 0
Cc1[nH]nc2c1C1(CCN(C(=O)c3ccccc3)CC1)C(C#N)=C(N)O2 | -3 | -9 | 0 | 0
COc1cccc(NC(=O)Nc2ccc(C)c(Cl)c2)c1 | 88* | 6 | 0 | 0
